Reference: PubChem BioAssay AID2315 (National Center for Advancing Translational Sciences (NCATS), 2010)
Where “and” joins values, the source holds several entries; their conditions need not be identical. Equal values may be shown once. Out of some 290,000 compounds screened, about 27,000 (9.3%) were called active. The sample as a whole holds a higher share of actives than the screen did. A number with no mark means an inactive call. Cut-off read from the data, not from the text of the source: active = inhibition mostly above about 28% (no sharp cut-off); inactive = mostly below about 43%.

Assay: A qHTS for Small Molecule Inhibitors of Shiga Toxin; note: 0% is about no effect
Details: Vero cells, Shiga toxin protein synthesis inhibition reporter; at 38.7 µM, active compounds read high

Structure (SMILES) | inhibition
Cc1noc(NS(=O)(=O)c2ccc(NC(=O)c3oc4ccc(F)cc4c3C)cc2)c1C | -2.45%
CCOc1ccc(Nc2oc(Cc3ccccc3)nc2C#N)cc1 | 58.5% (active)
O=C(Nc1ccccc1C(=O)N1CCCCC1)c1ccco1 | -5.5%
COc1cc(/C=N/N2CCN(c3ccccc3)CC2)ccc1OC(C)=O | 23.8%
Cc1cccc(/C(N)=N/OC(=O)c2ccccc2Cl)c1 | 74.6% (active)
COc1ccc(C(C)NC(=S)NC2CCCCC2)cc1OC (centres undefined) | -35.1%
CCCc1nnc(SCC(=O)N2C(C)CCCC2C)n1CC (centres undefined) | 3.99%
CCOc1ccc(N(CC(=O)NCCc2ccc(F)cc2)S(=O)(=O)c2ccccc2)cc1 | 10.2%
COc1ccc(OCCCCN2CCC(C)CC2)cc1 | -6%
CCN1C(=NCCc2cccnc2)N[C@@H](c2ccccc2)[C@H](C(=O)OC)[C@H]1C | 12.2% and -9.8%
CCCNC(=O)N1CCC(c2ccc3c(c2)OCO3)CC1 | -2.98%
CC1(c2ccc3ccccc3c2)NC(=O)N(CC(N)=O)C1=O (centres undefined) | 17.6%
c1ccc(-c2cn3c(n2)CCc2ccc4cccnc4c2-3)cc1 | -6.84%
CC(=O)N(c1ccc2oc(=O)sc2c1)S(=O)(=O)c1ccc(C)cc1 | -13.9%
Cn1c(CNC(=O)c2ccco2)nnc1SCC(=O)N1CCN(c2ccccc2)CC1 | 4.34%
Fc1ccc(COc2ccc(-c3nnco3)cc2)cc1 | 63.9% (active)
Cc1csc(NC(=O)CSc2nnc(-c3cccnc3)o2)n1 | -20.1%
O=C(Nc1ccc2c(c1)CCC2)c1ccc(Br)s1 | 112% (active)
Cc1ccc(S(=O)(=O)N2CCN(C(=O)CSc3cc(C)ccc3C)CC2)c(C)c1 | -13%
Cc1ccnc(N2CCCC(C(=O)NC3CC3)C2)n1 (centres undefined) | -10.6%
CCOC(=O)c1ccccc1NS(=O)(=O)c1c(C)nc2sccn2c1=O | -9.62%
O=C(Nc1ccccc1N1CCOCC1)c1ccc(OCc2cscn2)cc1 | 3.77%
Cc1ccccc1CSCC(=O)NC(=O)NC(C)(C)C | 11%
O=C(CCC1CCCC1)N=C1SC2CS(=O)(=O)CC2N1Cc1ccccc1 (centres undefined) | 14.2%

Structure (SMILES) | inhibition
O=C(CSc1ccccc1)Nc1ccc(NC(=O)c2ccco2)cc1 | 38.7%
COc1ccccc1CN1CCN(Cc2cc(OC)c(OC)cc2OC)CC1 | 7.78%
CN(Cc1ccccc1)C(=O)CSc1nc2ccccc2[nH]1 | 70.2% (active)
CCOc1cc(C(=O)O)ccc1OCCOc1ccccc1 | 2.96%
COc1ccc(C(=O)N/N=c2\oc3ccccc3cc2C(N)=O)cc1 | 55.8%
O=C(Nn1cnc2ccccc2c1=O)c1ccc([N+](=O)[O-])cc1Cl | -11.9%
COc1ccc(C(C)NC(=O)C2CCCC2)cc1 (centres undefined) | -3.92%
O=C(CSc1nnc(CNC(=O)c2ccc(F)cc2)o1)Nc1ccc2c(c1)OCO2 | -2.6%
COc1ccc(C(=O)Nc2ccnn2C2CCN(Cc3ccncc3)CC2)cc1 | -4.63%
COC(=O)c1ccc(C(=O)OC)c(NC(=S)N2CCCCC2)c1 | 12.8%
Cc1cccn2c(=O)c3cc(C(=O)NCC4CCCO4)c(=N)n(Cc4ccc(F)cc4)c3nc12 (centres undefined) | -2.34%
Cc1ccc(S(=O)(=O)Nc2ccc3ncccc3c2)cc1 | -8.08%
CC(C)CC(=O)NC(=S)Nc1cc(C(=O)O)ccc1Cl | 30.7%
COc1ccc(NC(=O)C2CCCN(S(=O)(=O)c3cccc4cccnc34)C2)cc1 (centres undefined) | -1.64%
O=C(N/N=C/c1ccco1)c1ccc(C(=O)N/N=C/c2ccco2)o1 | -3.95%
O=C(NCc1ccccc1Cl)C1CCN(c2ncnc3c2nc2n3CCCCC2)CC1 | -9.78%
O=C(CN1CCN(c2cccc(Cl)c2)CC1)Nc1ccc(S(=O)(=O)N2CCOCC2)cc1 | -9.51%
COC(=O)c1ccccc1SC1CC(=O)N(c2cccc(C)c2)C1=O (centres undefined) | 25.9%
CSc1ccccc1-c1nnc(-c2ccc(Cl)cc2)o1 | 0% (active)
O=C(CC1CCCCC1)NCc1ccccc1 | 107% (active)
C=CCn1c(SCc2ccccc2)nc2c1c(=O)[nH]c(=O)n2C | -10.2%
O=C(Oc1cccnc1)c1cc2ccccc2oc1=O | 1.26%
CCOCCCN(C)C1CCN(C(=O)c2oc3ccccc3c2NC(=O)Cc2cccc([N+](=O)[O-])c2)CC1 | 18.7%
COc1ccc(/C=N/Nc2nc3ccccc3o2)cc1OC | 101% (active)

Structure (SMILES) | inhibition
Cc1ccc(C(=O)Cc2nnc(C)s2)cc1 | 58.4% (active)
Nc1cccc2c1C(=O)N(Cc1nnc(-c3ccccc3Br)o1)C2=O | 18.9%
COc1ccc(N2CCN(C(=O)/C(C#N)=C/c3ccccc3)CC2)cc1 | 33.9%
c1csc(-c2cn3c(n2)SCC3)c1 | 16.5%
O=C(NCCN1CCOCC1)c1ccc2c(c1)ncn2C1CCCC1 | -8.3%
COc1ccc(C(=O)CSc2nnc(-c3ccco3)o2)cc1 | 10.9%
Cc1nn(Cc2ccc(Cl)c(Cl)c2)c(C)c1NC(=O)c1cc(C2CC2)on1 | 12.5%
COCC1CCN(C(=O)c2ccc3oc(Cc4ccccc4)nc3c2)C1 (centres undefined) | 42.2% (active)
CCOC(=O)c1cc(=O)c2ccc(OCc3ccccc3)cc2o1 | -1.81%
CCC1=Nc2cc(C(=O)NCCN3CCCC3)ccc2Sc2ccc(C)cc21 | -6.55%
CC(NC(=O)COc1ccc(-c2ccccc2)cc1)C1CCCO1 (centres undefined) | 12%
CCN(C(=O)CN1C(=O)/C(=C/c2ccc(F)cc2)SC1=S)C1CCS(=O)(=O)C1 (centres undefined) | -8.73%
Clc1ccc(Nc2nc(-c3cccs3)cs2)nc1 | 70.3% (active)
COc1ccc(C2/C=C\CN(C(=O)c3ccc(C)cc3)C(Cc3ccccc3)C(=O)N2Cc2ccc(F)cc2)cc1 (centres undefined) | 16.3%
CCC(=O)Nc1nc(C)c(C(=O)Nc2cccc(Cl)c2)s1 | 12.8%
CCCNC(=O)CCn1nc(-c2ccccc2)c2ccccc2c1=O | -10.6%
O=C(NCc1cccnc1)C(=O)Nc1nc(-c2ccccc2)cs1 | 98% (active)
COc1ccc(C2NC(=S)NC3=C2CCc2ccccc23)cc1OC (centres undefined) | -17%
C/C(=N\NC(=O)c1cccc(N2CCCC2=O)c1)c1ccc(N)cc1 | 38.9%
O=C(C1CCC(=O)N(C2CC2)C1)N1CCN(c2ccc(Cl)cc2)CC1 (centres undefined) | -16%
O=C(c1cc(S(=O)(=O)N2CCOCC2)ccc1Cl)N1CCOCC1 | -6.61%
CCOC(=O)Cn1c(=O)n(Cc2ccc(OC)cc2)c(=O)c2cccnc21 | -6.29%
COCCNC(=O)c1ccc2nc(Cc3ccc(OC)c(OC)c3)oc2c1 | 30.7% (active)
CCSc1nc2sc3c(c2c(=O)[nH]1)CC(C)(C)OC3 | 4.12%

Structure (SMILES) | inhibition
Cc1[nH][nH]c(=O)c1N=Nc1ccccc1 | -4.84%
Cc1cc(C)n(-c2nnc(N3CCN(c4ccccc4)CC3)nn2)n1 | 35.7% (active)
Cc1cc(NC(=O)c2cnn3cccnc23)n(-c2ccccc2)n1 | -5.01%
Cc1ccc(S(=O)(=O)N2CCN(C)CC2)cc1C(=O)NC1CCCCC1 | -5.78%
Cc1ccccc1C(=O)N1CCC(C(=O)Oc2ccc(C#N)cc2)CC1 | -13.3%
CC12CCC(C(=O)N(NC(=O)c3ccccc3O)C1=O)C2(C)C (centres undefined) | 10.2%
Cn1nccc1C(=O)NC1CCCc2c1cnn2-c1ccc(F)cc1F (centres undefined) | 10.4%
C#CCOc1ccccc1/C=C1/C(=O)ON=C1C | 3.31%
NS(=O)(=O)c1ccc(CCNC(=O)c2nc(CS(=O)(=O)c3ccc(Cl)cc3)no2)cc1 | -2.78%
O=C(Nc1nnc(S(=O)(=O)N2CCOCC2)s1)c1cccc(Br)c1 | 31.4% (active)
COc1ccc(OC)c(CCNC(=O)c2nn(C)c3c2CS(=O)(=O)c2ccccc2-3)c1 | -4.81%
CCN1C(=O)/C(=C2/Sc3ccccc3N2CCCS(=O)(=O)O)SC1=S | 13.4% and -2.41%
O=C(CCCCCNC(=O)c1ccccc1)N/N=C/c1ccccc1 | 11%
O=C(Nc1ccn(Cc2ccccc2)n1)c1n[nH]c([N+](=O)[O-])c1Cl | 16.1%
Nc1cc(N)nc(SCc2ccc(Cl)cc2)n1 | 17.1%
Cc1snc(SCc2c(F)cccc2Cl)c1C#N | -6.99%
COc1ccc([N+](=O)[O-])cc1N(CC(O)CN(CC(C)C)CC(C)C)S(=O)(=O)c1ccc(C)cc1 (centres undefined) | 12.3%
Cc1ccc(S(=O)(=O)NNC(=O)/C=C/c2cccc(F)c2)cc1 | -5.71%
O=C(Cc1ccc(Cl)cc1)NC(=S)Nc1ccccc1O | -14.5%
O=C(NCc1cccs1)C1CCN(S(=O)(=O)c2ccc(Cl)cc2)CC1 | -3.28%
CCc1ccc2oc(-c3ccc(N)cc3)nc2c1 | 47.9% (active)
CN(C)CCn1c(=S)[nH]c2ccc(Cl)cc2c1=O | -8.18%
